# Data as given in PubChem BioAssay (NCATS).
# Records with an inconclusive call do not appear. Active and inactive are the calls of the source. Calls follow the shape of the dose curve; as a rule, active = well fitted cell-killing curve with a large enough effect; inconclusive = small, poorly fitted or top-dose-only effect, or effect the other way; inactive = no such curve, though single readings can be large or run the other way.
# Test: Quantitative High-Throughput drug screen in 47 multiple myeloma cell lines against the NCATS MIPE library collection: MM1R_ATCC cell viability assay (AID 1918981)
# Settings: MM1R multiple myeloma cells, CellTiter-Glo viability, 48 h; series mostly up to 45.8 µM
# Method in brief: (§1)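 Inhibition of viability over 48 h was scored by ATP content (CellTiter-Glo) in 500-cell wells. Zero and full viability were defined by media-only and DMSO-only wells.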
# Also: nearly all actives have a fitted effect of over 35% in size.
# Potency is read from the fitted curve at half-maximal effect.
row,Structure (SMILES),Potency
1,C[C@H]([C@H](O)CCC(C)(C)O)[C@H]1CC[C@@]2(O)C3=CC(=O)[C@@H]4C[C@@H](O)[C@@H](O)C[C@]4(C)[C@@H]3CC[C@]12C,inactive
2,CC(=Cc1csc(C)n1)[C@@H]1C[C@H]2O[C@@H]2CCC[C@H](C)[C@@H](O)[C@@H](C)C(=O)C(C)(C)[C@@H](O)CC(=O)O1,inactive
3,Clc1ccccc1C(c1ccccc1)(c1ccccc1)n1cccn1,23.5 µM (active)
4,C[C@@H]1CC[C@H]2[C@@H](C)C(=O)O[C@@H]3O[C@@]4(C)CC[C@H]1[C@]32OO4,inactive
5,COC1=CC(C)=C[C@@H](C)[C@@H](O)[C@@H](C)CC(C)=CC=C[C@H](OC)[C@H]([C@@H](C)[C@@H](O)[C@H](C)[C@@]2(O)C[C@@H](O)[C@H](C)[C@@H](C(C)C)O2)OC1=O,1.66 µM (active)
6,CC(C)(C)[C@]1(O)C[C@@H]2OC(=O)C[C@@]23C(=O)O[C@@H]2OC(=O)[C@H](O)C213 (stereo partly drawn),inactive
7,COc1ccc(N(C(=O)Oc2c(C)cccc2C)c2ccnc(Nc3ccc(N4CCN(C)CC4)cc3)n2)c(OC)c1,2.35 µM (active)
8,C[C@@H]1[C@H](O)[C@@H](C)C=CC=CCCC=CC=CC=CC=C[C@H](O[C@H]2O[C@@H](C)[C@H](O)[C@@H](N)[C@@H]2O)CC2O[C@](O)(C[C@@H](O)[C@H](O)CC[C@@H](O)C[C@@H](O)C[C@@H](O)CC(=O)O[C@H]1C)C[C@H](O)[C@H]2C(=O)O,inactive
9,C[C@]12COC(=O)C[C@@H]1CC[C@@H]1[C@H]2CC[C@@]2(C)[C@H]1CC[C@]2(C)O,inactive
10,C=C[C@@H]1CN2CCC1C[C@@H]2[C@@H](O)c1ccnc2ccccc12 (stereo partly drawn),16.6 µM (active)
11,C[C@H]1CCCC=CC2C[C@H](O)C[C@@H]2[C@H](O)C=CC(=O)O1 (stereo partly drawn),inactive
12,CC1=C(O)C(=O)C=C2C1=CC=C1[C@@]2(C)CC[C@@]2(C)[C@@H]3C[C@](C)(C(=O)O)CC[C@]3(C)CC[C@]12C,0.469 µM (active)
13,CC(C)[C@]12O[C@@H]1[C@@H]1O[C@]13[C@]1(O[C@H]1C[C@@H]1C4=C(CC[C@@]13C)C(=O)OC4)[C@H]2O,inactive
14,O=c1[nH]c2ccccc2n1C1CCN(Cc2ccc(-c3[nH]c4cc5ncnc5cc4nc3-c3ccccc3)cc2)CC1,16.6 µM (active)
15,CCCC[N+]1(C)[C@H]2CC(OC(=O)[C@H](CO)c3ccccc3)C[C@H]1[C@H]1O[C@H]12 (stereo partly drawn),inactive
16,O=C(Nc1ccncc1)C(=O)c1cn(Cc2ccc(Cl)cc2)c2ccccc12,0.187 µM (active)
17,COCC1(CO)C(=O)C2CCN1CC2 (stereo not drawn),0.469 µM (active)
18,C=C[C@@H]1CN2CCC1C[C@H]2[C@H](O)c1ccnc2ccccc12 (stereo partly drawn),26.4 µM (active)
19,C=CCON=C(C[C@H]1O[C@@H]2O[C@]3(C)CC[C@@H]4[C@H](C)CC[C@@H]([C@H]1C)[C@@]24OO3)[C@H]1O[C@@H]2O[C@]3(C)CC[C@H]4[C@H](C)CC[C@@H]([C@@H]1C)[C@@]24OO3,0.296 µM (active)
20,COc1ccc2c(c[n+](C)c3c4cc5c(cc4ccc23)OCO5)c1OC,2.35 µM (active)
21,COc1cccc2c1[C@]13CCN(CC4CC4)[C@H](C2)[C@]1(OC)CCC(=O)C3,inactive
22,Cc1[nH]nc2ccc(-c3cncc(OC[C@@H](N)Cc4c[nH]c5ccccc45)c3)cc12,1.48 µM (active)
23,CCOC(=O)Nc1ccc(NCc2ccc(F)cc2)cc1N,inactive
24,CN1CCN(c2ccc([N+](=O)[O-])c3no[n+]([O-])c23)CC1,20.9 µM (active)
25,CCNC(=O)C[C@@H]1N=C(c2ccc(Cl)cc2)c2cc(OC)ccc2-n2c(C)nnc21,0.59 µM (active)
26,CC=C(C)C(=O)O[C@H]1C(C)=C2[C@@H]3OC(=O)[C@@](C)(O)[C@@]3(O)[C@@H](OC(=O)CCC)C[C@](C)(OC(C)=O)[C@@H]2[C@@H]1OC(=O)CCCCCCC,0.0166 µM (active)

# Test: Quantitative High-Throughput drug screen in 47 multiple myeloma cell lines against the NCATS MIPE library collection: LP1_DSMZ cell viability assay (AID 1918982)
# Settings: LP1 myeloma viability, CellTiter-Glo ATP luminescence, 48 h; series mostly up to 45.8 µM
# Method in brief: as §1
row,Structure (SMILES),Potency
1,C[C@H]([C@H](O)CCC(C)(C)O)[C@H]1CC[C@@]2(O)C3=CC(=O)[C@@H]4C[C@@H](O)[C@@H](O)C[C@]4(C)[C@@H]3CC[C@]12C,inactive
2,C1=C2CCCN[C@H]2[C@@H]2C[C@H]1[C@@H]1CCCCN1C2,inactive
3,CC(=Cc1csc(C)n1)[C@@H]1C[C@H]2O[C@@H]2CCC[C@H](C)[C@@H](O)[C@@H](C)C(=O)C(C)(C)[C@@H](O)CC(=O)O1,inactive
4,C[C@@H]1CC[C@H]2[C@@H](C)C(=O)O[C@@H]3O[C@@]4(C)CC[C@H]1[C@]32OO4,inactive
5,CO[C@H]1CCC(O[C@H]2C[C@H]([C@]3(C)CC[C@]4(C[C@H](O)[C@@H](C)[C@@H]([C@@H](C)C=C(C)C(=O)[C@H](C)C[C@H](C)C(=O)O)O4)O3)O[C@]3(O[C@@H]([C@H]4O[C@@](O)(CO)[C@H](C)C[C@H]4C)C[C@H]3C)[C@H]2C)O[C@H]1C (stereo partly drawn),0.833 µM (active)
6,COC1=CC(C)=C[C@@H](C)[C@@H](O)[C@@H](C)CC(C)=CC=C[C@H](OC)[C@H]([C@@H](C)[C@@H](O)[C@H](C)[C@@]2(O)C[C@@H](O)[C@H](C)[C@@H](C(C)C)O2)OC1=O,0.0021 µM (active)
7,O=c1[nH]c2ccc(Cl)cc2c(N[C@@H]2CN3CCC2CC3)c1-c1nc2ccccc2[nH]1,3.32 µM (active)
8,CC(C)(C)[C@]1(O)C[C@@H]2OC(=O)C[C@@]23C(=O)O[C@@H]2OC(=O)[C@H](O)C213 (stereo partly drawn),inactive
9,C[C@@H]1[C@H](O)[C@@H](C)C=CC=CCCC=CC=CC=CC=C[C@H](O[C@H]2O[C@@H](C)[C@H](O)[C@@H](N)[C@@H]2O)CC2O[C@](O)(C[C@@H](O)[C@H](O)CC[C@@H](O)C[C@@H](O)C[C@@H](O)CC(=O)O[C@H]1C)C[C@H](O)[C@H]2C(=O)O,inactive
10,C[C@H]1CCCC=CC2C[C@H](O)C[C@@H]2[C@H](O)C=CC(=O)O1 (stereo partly drawn),inactive
11,CC1=C(O)C(=O)C=C2C1=CC=C1[C@@]2(C)CC[C@@]2(C)[C@@H]3C[C@](C)(C(=O)O)CC[C@]3(C)CC[C@]12C,0.833 µM (active)
12,CCN1CCN(C(=O)Cc2ccc(Nc3ncc(F)c(Nc4ccc(C(=O)Nc5ccccc5Cl)cc4)n3)cc2)CC1,8.33 µM (active)
13,O=S(=O)(F)Cc1ccccc1,inactive
14,CC(C)[C@]12O[C@@H]1[C@@H]1O[C@]13[C@]1(O[C@H]1C[C@@H]1C4=C(CC[C@@]13C)C(=O)OC4)[C@H]2O,inactive
15,O=c1[nH]c2ccccc2n1C1CCN(Cc2ccc(-c3[nH]c4cc5ncnc5cc4nc3-c3ccccc3)cc2)CC1,20.9 µM (active)
16,CCCC[N+]1(C)[C@H]2CC(OC(=O)[C@H](CO)c3ccccc3)C[C@H]1[C@H]1O[C@H]12 (stereo partly drawn),inactive

row,Structure (SMILES),Potency
1,O=C(Nc1ccncc1)C(=O)c1cn(Cc2ccc(Cl)cc2)c2ccccc12,0.0935 µM (active)
2,CSCC[C@@H](NC(=O)[C@@H](Cc1ccccc1)NC(=O)CNC(=O)CNC(=O)[C@@H](N)Cc1ccc(O)cc1)C(=O)O,inactive
3,COCC1(CO)C(=O)C2CCN1CC2 (stereo not drawn),2.64 µM (active)
4,c1ccc2c(CN3CCNCC3)cccc2c1,inactive
5,C=C[C@@H]1CN2CCC1C[C@H]2[C@H](O)c1ccnc2ccccc12 (stereo partly drawn),10.5 µM (active)
6,CCc1c(C(=O)C(N)=O)c2c(OCC(=O)O)cccc2n1Cc1ccccc1,inactive
7,COc1ccc2c(c[n+](C)c3c4cc5c(cc4ccc23)OCO5)c1OC,14.8 µM (active)
8,COc1cccc2c1[C@]13CCN(CC4CC4)[C@H](C2)[C@]1(OC)CCC(=O)C3,inactive
9,Cc1[nH]nc2ccc(-c3cncc(OC[C@@H](N)Cc4c[nH]c5ccccc45)c3)cc12,1.66 µM (active)
10,CC(C)(O)C=CC(=O)[C@](C)(O)[C@H]1[C@H](O)C[C@]2(C)[C@@H]3CC=C4[C@@H](C=C(O)C(=O)C4(C)C)[C@]3(C)C(=O)C[C@@]12C,0.418 µM (active)
11,CC[C@@H]1[C@@H](C)O[C@@](O)([C@@H](C)[C@H](O)[C@H](C)[C@H]2OC(=O)C=CC=C[C@@H](C)[C@@H]([C@@H](C)[C@@H](O)[C@H](C)[C@@]3(O)C[C@H](O[C@H]4C[C@H](O)[C@H](O)[C@H](C)O4)[C@H](CC)[C@@H](C)O3)OC(=O)C=CC=C[C@@H]2C)C[C@H]1O[C@H]1C[C@H](O)[C@H](O)[C@H](C)O1,0.59 µM (active)
12,CC[C@@]1(O)C(=O)OCc2c1cc1n(c2=O)Cc2cc3ccccc3nc2-1,0.59 µM (active)
13,CCOC(=O)Nc1ccc(NCc2ccc(F)cc2)cc1N,inactive
14,CN1CCN(c2ccc([N+](=O)[O-])c3no[n+]([O-])c23)CC1,18.7 µM (active)
15,C[C@@H]1O[C@@H](O[C@@H]2C=C3CC[C@@H]4[C@@H](CC[C@]5(C)[C@H](c6ccc(=O)oc6)CC[C@@]45O)[C@@]3(C)CC2)[C@H](O)[C@H](O)[C@H]1O,0.0066 µM (active)
16,CC=C(C)C(=O)O[C@H]1C(C)=C2[C@@H]3OC(=O)[C@@](C)(O)[C@@]3(O)[C@@H](OC(=O)CCC)C[C@](C)(OC(C)=O)[C@@H]2[C@@H]1OC(=O)CCCCCCC,0.0296 µM (active)
